RT RNaseH block: blocks HIV-1 RNase H cleavage of RNA/DNA duplex | P04585 | inhibition, % at 10 µM | RT-RNase H RNA/DNA duplex cleavage, fluorescence | actives 1.9% (n = 65,000) | AID 565; in the data active = inhibition above about 50%
RmlCD inh mix: RmlC/RmlD inhibition, mixture screen. RmlC/RmlD coupled enzyme inhibition, 384-well mixture HTS. inhibition, % at 5.5 µM. actives 0.39% (n = 110,000). AID 1532; in the data active = inhibition above about 30%, passing the limit was not always enough
RmlCD artifact: RmlC/RmlD fluorescence artifact, counter-screen; shares compounds with RmlCD inh mix; RmlC/RmlD assay fluorescence artifact counter-screen; calls only; actives 96% (n = 360); AID 1696; call rule not given here;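 note: compound alone with no enzyme and no substrates present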
An asterisk follows results filed as active. This is one part of a sample in which hits are shown more often than they occur.

`CCC(=O)c1ccc(OCC(O)CN2CCN(c3ccc(F)cc3)CC2)cc1` (configuration not stated) gave RmlCD inh mix -16.
`COc1cc(OC)c(C2CC(=O)N3CN(c4ccccc4)CSC3=C2C#N)cc1OC` (configuration not stated) gave RT RNaseH block 33 and RmlCD inh mix -10.
CC(C)NC(=O)c1cccc(Cn2cc(Cl)cn2)c1 was read as RT RNaseH block -12 and RmlCD inh mix -14.
`Cn1c(C(=O)NCc2ccccn2)cc2c(=O)n3ccccc3nc21` gave RT RNaseH block -28, RmlCD inh mix 96* and RmlCD artifact active.
O=C1C2(c3ccccc3)CN3CN(C2)CC1(c1ccccc1)C3 was read as RmlCD inh mix -15.
CCCn1c2c(c(O)c(C(=O)Nc3nc(C)cs3)c1=O)CCCC2 was read as RT RNaseH block -1 and RmlCD inh mix 12.
Screening COC(=O)c1ccccc1NC(=O)CN1CCC(n2nnc3cc(C)ccc32)CC1 returned RT RNaseH block 25.
`O=C(Cc1ccccc1)N1CCN(C/C=C/c2ccccc2)CC1` gave RT RNaseH block -82 and RmlCD inh mix 30.
`Cc1cccn2c(=O)c3cc(C(=O)NCc4cccnc4)c(=N)n(C)c3nc12` gave RT RNaseH block -14.
CC(=O)c1cc2cc(O)ccc2o1 was read as RT RNaseH block -31, RmlCD inh mix 136* and RmlCD artifact active.
For COC(=O)C(NS(=O)(=O)c1ccc(NC(C)=O)cc1)C(C)C (configuration not stated) the results were RT RNaseH block -1 and RmlCD inh mix 5.
`CCOC(=O)c1cc2cc3ccccc3cc2[nH]1` gave RmlCD inh mix 125* and RmlCD artifact active.
For CCOC(=O)N1CCC(NC(=O)c2ccc3c(c2)N(Cc2ccc(C)cc2)CCS3)CC1 the results were RmlCD inh mix -46.
For CCOc1cc(-c2nc3ccccn3c2NCC2CCCO2)ccc1O (configuration not stated) the results were RT RNaseH block -8 and RmlCD inh mix 14.
`CCCCn1c(=O)nc2n(-c3ccccc3)c3ccccc3cc-2c1=O` gave RmlCD inh mix 37* and RmlCD artifact active.
For COc1ccc(C2OC34CCCCC3C(C#N)(C#N)C2(C#N)C(=N)O4)cc1 (configuration not stated) the results were RmlCD inh mix 64* and RmlCD artifact active.
Screening CCOc1ccc(S(=O)(=O)Nc2nc3ccc(OC)cc3s2)cc1 returned RmlCD inh mix -20.
For COc1ccc(Nc2nc(C)c3ccccc3n2)cc1 the results were RT RNaseH block -1 and RmlCD inh mix 9.
`Cc1cc(C)c2c(n1)nn1c(N3CCN(Cc4ccccc4)CC3)cc(C)nc21` gave RT RNaseH block 5.
Cc1ccc(-c2nc3ccccc3n2C)o1 was read as RmlCD inh mix -7.
O=C(Oc1cc2oc(=O)c3c(c2cc1Cl)CCCC3)c1ccco1 was read as RT RNaseH block 0, RmlCD inh mix 141* and RmlCD artifact active.
Cc1sc2nc(SCC(=O)NCc3ccco3)n(Cc3ccccc3)c(=O)c2c1C was read as RmlCD inh mix -5.
For O=c1[nH]cnc2cc(-c3ccccc3)sc12 the results were RT RNaseH block -4 and RmlCD inh mix 1.
For Cc1cc(Nc2ccc(N3CCC(C)CC3)cc2)n2ncnc2n1 the results were RT RNaseH block 18 and RmlCD inh mix -1.
`CCn1c(SCC(=O)NC)nnc1C(C)C` gave RT RNaseH block 1 and RmlCD inh mix -2.
Screening Nc1ccc(-c2nc3c(Cl)cc(N)cc3[nH]2)cc1 returned RT RNaseH block 2, RmlCD inh mix 50* and RmlCD artifact active.
`CCCc1nnc2n1N=C(c1ccc(OC)c(OC)c1)CS2` gave RT RNaseH block -17 and RmlCD inh mix -9.
COc1ccc(NC(=O)c2oc3ccccc3c2NC(=O)COc2ccccc2OC)c(OC)c1 was read as RT RNaseH block 22, RmlCD inh mix 104* and RmlCD artifact active.
Screening Cc1ccc(NC(=O)C2CC(=O)NC(Nc3cccc(C)c3)=N2)cc1 (configuration not stated) returned RT RNaseH block -6 and RmlCD inh mix 4.
Screening CC(C)(C)C(=O)NC1=NCCS1 returned RmlCD inh mix -7.
`Cc1ccc2nc3c(cc(C#N)c(=O)n3-c3nccs3)c(=O)n2c1` gave RT RNaseH block -12, RmlCD inh mix 107* and RmlCD artifact active.
COC(=O)c1ccc(CSc2nnnn2-c2ccc(C)cc2C)o1 was read as RT RNaseH block -33 and RmlCD inh mix -2.
For CC(C)c1nnc(NC(=O)c2c(O)c3cccc4c3n(c2=O)CC4)s1 the results were RT RNaseH block -21.
`CCn1c(COc2cccc(OC)c2)nnc1SCC(=O)Nc1ccccc1C(=O)OC` gave RT RNaseH block -24 and RmlCD inh mix -10.
`CCOc1ccc(-n2nnc3c(=O)n(C/C=C/c4ccccc4)cnc32)cc1` gave RmlCD inh mix 5.
CC(C)OC(=O)CC(=O)CSc1nc2c(cc1C#N)CCCCC2 was read as RmlCD inh mix active and RmlCD artifact active.
CCOC(=O)CN1C=C(c2ccc3ccccc3n2)C(C[N+](=O)[O-])c2ccccc21 (configuration not stated) was read as RmlCD inh mix 47* and RmlCD artifact active.
Screening Cc1[nH]n(-c2ccccc2)c(=O)c1C=Nc1cnc2ccccc2c1 returned RmlCD inh mix 44* and RmlCD artifact active.
Screening CCOc1ccc(C2OC34CCCCC3C(C#N)(C#N)C2(C#N)C(=N)O4)cc1OC (configuration not stated) returned RmlCD inh mix active and RmlCD artifact active.
`COCC(C)OC(=O)c1c(N)n(Cc2ccco2)c2nc3ccccc3nc12` (configuration not stated) gave RT RNaseH block 7, RmlCD inh mix 56* and RmlCD artifact active.
CCOc1ccc(C(=O)NCc2ccccn2)cc1 was read as RT RNaseH block 1 and RmlCD inh mix -31.
Screening CC(C)CSc1nc2c(c(=O)[nH]c(=O)n2C)n1CCc1ccccc1 returned RT RNaseH block 3 and RmlCD inh mix -9.
`COc1ccc(C(CC(=O)N2CCC3(CC2)OCCO3)NS(=O)(=O)c2ccc(C)cc2)cc1` (configuration not stated) gave RT RNaseH block -7 and RmlCD inh mix -4.
For CC1CN(C)C(c2ccccc2)C(C)C12NC(=O)NC2=O (configuration not stated) the results were RmlCD inh mix -5.
Screening COc1ccc2cc3cc(C(=O)NCCN4CCN(c5ccccc5F)CC4)oc3nc2c1 returned RT RNaseH block -20 and RmlCD artifact inactive.
`CCCCOCCCn1c(N)c(C(=O)OCCOC)c2nc3ccccc3nc21` gave RT RNaseH block 5, RmlCD inh mix 57* and RmlCD artifact active.
`CCOC(=O)c1ccc(NC(=O)c2nn(CC)cc2Br)cc1` gave RT RNaseH block -2 and RmlCD inh mix -7.
Screening O=c1oc2c(CN3CCCCC3)c(O)ccc2c2c1CCCC2 returned RmlCD inh mix 96* and RmlCD artifact active.
`CCC(=O)c1ccc(OCCn2cncn2)cc1` gave RT RNaseH block -9 and RmlCD inh mix -9.
Cc1c2cnn(CC(=O)N3CCC4(CC3)OCCO4)c(=O)c2c(C)n1Cc1ccc(F)cc1 was read as RT RNaseH block -10 and RmlCD inh mix 9.
